Screening results: PubChem BioAssay, several laboratories
Sampled rows, rich in hits. Any-hit rate of the full collection: about 12%.
PLAP activator – human PLAP activation; purified PLAP enzyme, luminescent substrate read-out; hits give high values; activation fold at 20 µM; 96,000 compounds, 1.2% hits; AID 696; in the data active = activation fold above about 2
hDAT+cocaine – human DAT dopamine uptake with cocaine, either direction | Q01959 | LLC-PK1 hDAT cells, [14C]-dopamine uptake with cocaine IC80; actives deviate in either direction | B-score at 10 µM | 110,000 compounds, 1.3% hits | AID 449768;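 active = Z score or B-score, a plate-position-corrected score, falls beyond the plate's 99.7% confidence bounds, in either direction; inactive = both scores lie inside the 99.7% bounds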;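 also: scored against the spread of the other compound wells on the same plate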
PostGolgi yeast – growth inhibition of a yeast mutant, post-Golgi transport screen; post-Golgi transport phenotypic cell assay; inhibition, % at 10 µM; 98,000 compounds, 0.9% hits;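 also: yeast cells grown in 1536-well plates; yeast grown about 18 h at 30C before absorbance read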
PostGolgi ctrl – yeast control strain growth, post-Golgi counter-screen. 98,000 compounds, 5% hits. efflux-deficient yeast background strain, growth absorbance A615, 16 h. AID 738. inhibition, % at 10 µM
Cav3 T inh – human Cav3.2 channel inhibition, primary screen; B-score at 10 µM; Cav3.2-expressing cells, Fluo-4 calcium fluorescence FDSS; hits give low values; 100,000 compounds, 4% hits;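 active = single-dose well whose peak fluorescence ratio is a statistical outlier from its plate by either plate-standardised score or position-corrected B-score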
D1 allo mod – allosteric modulators of human D1 dopamine receptor; P21728; HEK293 D1, CRE-luciferase, dopamine EC30 potentiation; actives deviate in either direction; B-score at 10 µM; 58,000 compounds, 5.9% hits; AID 641;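 active = luminescence count or its row- and column-corrected plate score outside the 99.7% band of the plate's sample wells, on either side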
* = called active by the depositor; . = no result given. Rule as the data show it, unless noted: active = inhibition above about 30%; inactive = the rest.

SMILES | PLAP activator | hDAT+cocaine | PostGolgi yeast | PostGolgi ctrl | Cav3 T inh | D1 allo mod
O=C(NC1=NCCS1)C1CC(=O)N(c2ccccc2)C1 (stereo not drawn) | 1.3 | 0.2 | 0 | 4 | 0.048 | -0.13
CCCCOc1ccccc1NC(=O)Cn1c(-c2nonc2N)nc2ccccc21 | 0.9 | -0.0049 | -10 | 9 | -4.2* | 0.024
C/C(=N\O)c1c(C)c2ccccc2n1C | 0.9 | -1 | -8 | 27 | -0.06 | .
N#Cc1cc(C#N)c(N2CCN(c3ccccn3)CC2)nc1N | 0.7 | -0.96 | -7 | 7 | -1.4 | .
O=C(C(c1ccccc1)c1ccccc1)N1CCC(c2nc(-c3ccccc3Cl)no2)CC1 | . | 0.39 | . | . | -6.2* | .
CC(SCc1ccccc1)C(=O)NN=C1CCN(C)CC1 (stereo not drawn) | 0.9 | -0.16 | -3 | 0 | 0.92 | .
CCOC(=O)N1CCC(NC(=O)c2ccc3snnc3c2)CC1 | 0.8 | 2.8* | 9 | 0 | 0.29 | -0.16
CC(C)NC(=O)c1sc2nc3c(c(-c4cccs4)c2c1N)CN(C)CC3 | 2* | -2 | -1 | 17 | -0.67 | .
Cc1nn(Cc2ccccc2)c(C)c1NC(=O)c1cc(-c2ccco2)on1 | . | -0.93 | -1 | 4 | -6.2* | -0.44
CCOC(=O)C1=C(N2CCCCC2)c2cc3c(n2C1=O)CCCC3 | 1 | 2.2 | 2 | 33* | 0.95 | 1.6
CC(=O)C[C@H]1c2cc(F)ccc2S(=O)(=O)N1c1ccc(N(C)C)cc1 | . | 0.97 | . | . | -0.31 | .
CC1CCN(C(=O)c2cc(F)c(F)cc2Cl)CC1 | . | -0.11 | . | . | 0.84 | .
COc1ccc2cc(CCNC(=O)c3ccc4c(c3)OCO4)c(=O)[nH]c2c1 | 1.1 | 1.3 | -4 | 30* | . | .
CCC(C)c1nc2ccsc2c(N2CCOC2=O)c1-c1ccccc1 (stereo not drawn) | . | -0.69 | . | . | -1.5 | .
CCNC(=S)NNC(=O)c1ccccc1OC(F)F | 2.9* | 1 | 4 | -2 | 0.51 | .
CCOc1ccc(NC(=O)CN2CCN(CC(=O)c3ccc(OCC)cc3)CC2)cc1 | 1.7 | 2* | -2 | 9 | -0.53 | -1.1
CC1CCCN(C(=O)C2CCN(S(=O)(=O)c3cccc4cccnc34)CC2)C1 (stereo not drawn) | 1.5 | 0.67 | 10 | 8 | -3.4 | .
COc1ccc(Cn2c(C)nc3c(c2=O)c2nc4ccccc4nc2n3Cc2ccco2)cc1 | . | . | . | . | . | 7.6*
CCc1nc(NCCN2CCOCC2)c2oc3ccccc3c2n1 | 1.4 | -0.074 | -1 | -3 | 1.4 | 3.2*
C/C(NCCN1CCOCC1)=C(\C#N)C(N)=O | . | -0.36 | . | . | 0.2 | 0.76
CC1(c2nnc(-c3ccc(F)cc3)o2)CC(c2ccc([N+](=O)[O-])cc2)=NO1 (stereo not drawn) | . | -0.27 | . | . | -0.039 | .
Cc1onc(-c2ccccc2)c1C(=O)Nc1sc2c(c1C(N)=O)CCC2 | 1.1 | 0.21 | -3 | 37* | -0.31 | 1.2
Cc1ccc(-c2csc(/C(C#N)=C(\O)CN3CCN(C(=O)c4ccco4)CC3)n2)cc1 | 1.5 | 0.62 | 0 | 3 | -0.076 | .
Cc1cc(C)n(-c2ccc(C(=O)Nc3ccccn3)cc2)n1 | 0.9 | 0.46 | 11 | -2 | 0.22 | -4.1*
Cc1cc(C)cc(NC(=O)CN2CCCN(S(=O)(=O)c3ccc(Br)s3)CC2)c1 | 1 | -0.72 | 1 | 42* | -3.3 | .
SMILES | PLAP activator | hDAT+cocaine | PostGolgi yeast | PostGolgi ctrl | Cav3 T inh | D1 allo mod
CCc1ccc(NS(=O)(=O)c2ccc(OC)c(C)c2)cc1 | 1.3 | 0.52 | -10 | 36* | -3.3 | .
CCCc1[nH]nc2c1C(c1ccc(O)c(OC)c1)C(C#N)=C(N)O2 (stereo not drawn) | 0.5 | . | 1 | 5 | . | 0.23
c1ccc2c(c1)ncn2CCN1CCCCC1 | . | 0.23 | . | . | 0.3 | .
CCOC(=O)c1c(C)n(C)c2ccc(OCC(O)Cn3c(C)nc4ccccc43)cc12 (stereo not drawn) | 1.5 | 2* | -12 | -1 | -1.3 | -0.29
Cn1c(=O)n(CCc2ccccc2)c(=O)c2c1nc1n2CCCN1CCc1ccccc1 | 1.5 | 0.53 | 6 | 37* | . | -1.1
Cc1cc(C)c(C#N)c(SCS(=O)Cc2ccccc2)n1 (stereo not drawn) | 1 | -0.25 | -2 | -1 | -0.45 | 0.45
Cc1cc(N)n(-c2ccccc2)n1 | 0.8 | . | -3 | 4 | . | 0.87
Cc1ccc(CNC(=O)C(=O)NCC2CCCO2)cc1 (stereo not drawn) | . | 0.084 | . | . | -0.16 | .
CCOc1ccc2[nH]c(=O)c(CN(Cc3ccccc3)C(=O)N3CCCC3)cc2c1 | 1 | -0.41 | -10 | -3 | -0.95 | 1.3
N#Cc1c(/N=C/c2cccs2)sc2c1CCCCC2 | 0.8 | -0.013 | -8 | 4 | -1.3 | -3.6*
Cc1nc2ccccc2c(=O)n1NC(=O)c1c(O)c2c(n(CC(C)C)c1=O)CCCC2 | . | 0.54 | 5 | 27 | -11* | 2.8
Cc1noc(C)c1Cn1nc(C(=O)O)c2ccccc2c1=O | 1.1 | 0.59 | -12 | 21 | . | .
CCn1c(COc2ccc(Cl)cc2)nnc1SCc1nc2ccccc2[nH]1 | 1.2 | 0.83 | 6 | 11 | -1.9 | .
O=c1cc(CN2CCN(c3ccccc3)CC2)c2cc(O)c(-c3ccccc3)cc2o1 | 1 | -0.32 | -6 | -6 | 0.57 | -0.015
Cc1nn(-c2ccccc2)c2[nH]c(=O)c(CNCCN3CCOCC3)cc12 | 1.1 | -0.25 | -4 | -11 | 0.36 | 0.28
Cn1c(-c2ccc(C(C)(C)C)cc2)n[nH]c1=S | 0.9 | 0.76 | 2 | 5 | 1.2 | -0.031
CCS(=O)(=O)n1nc(NCc2cccc(OC)c2)nc1NCc1cccc(OC)c1 | 0.9 | 0.75 | 2 | 1 | -4.2* | 0.063
CCN(CC)C(=O)CC(c1cc(OC)c(OC)c(OC)c1)c1c(OC)cc(OC)c2c(-c3ccccc3)cc(=O)oc12 (stereo not drawn) | . | 0.63 | . | . | -0.83 | .
Cc1ccc(-c2cc(C(=O)Nc3cc(C)on3)c3ccccc3n2)c(C)c1 | 0.9 | -0.79 | 0 | 37* | 0.034 | -0.67
O=C(NC1CCCCC1)C(c1cccs1)N(Cc1cccs1)C(=O)c1ccco1 (stereo not drawn) | 1.1 | -0.11 | -2 | 19 | -4.1* | .
Cc1ccc(C2c3c(oc4ccccc4c3=O)C(=O)N2c2nnc(C(C)C)s2)o1 (stereo not drawn) | 1.3 | -0.87 | 7 | 10 | 0.047 | 0.24
O=C1c2cccnc2C(=O)N1Cc1ccc(F)cc1 | 1.1 | 0.46 | 0 | -1 | 0.089 | -1.2*
FC(F)(F)c1cccc(N2CCN(CC3CC=CCC3)CC2)c1 (stereo not drawn) | 0.7 | . | 0 | 6 | . | .
C/C=C/c1ccc(Oc2nnnn2-c2ccc(C(N)=O)cc2)c(OC)c1 | 1.1 | -0.45 | 0 | 2 | -0.081 | -6.5*
c1ccc(CCNc2nc3ccccc3s2)cc1 | 0.9 | 0.55 | -4 | 11 | -2.2 | .
O=C1NC2CCCCC2NC1CC(=O)N1CCN(c2ccccc2)CC1 (stereo not drawn) | . | . | . | . | . | 0.83
CCCc1nc(SCC(=O)N2CCc3ccccc3C2)c2ccccc2n1 | 1.4 | 0.37 | 2 | 33* | -2.5 | .
O=C(Nc1cccnc1N1CCOCC1)c1cc2ccccc2oc1=O | 0.9 | . | . | . | . | 4.2*
